Compound activity: PubChem BioAssay, several laboratories
Rows were chosen to be rich in hits. Some 32% of all compounds tested hit in one or more screens of this group.
CYP2C19 act = human CYP2C19 activators, primary screen, biochemical, luminescence; Cytochrome P450 2C19 (Homo sapiens), P33261; recombinant CYP2C19, luciferin-H EGE luminescence; stronger effect = higher value; 0 = fully inhibited enzyme, 1 = untreated enzyme; activation factor at 5 µM; 96,000 tested, under 10 active; AID 1025, 2008;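 active = activation factor of at least 2 at 5 µM in the primary screen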;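 also: 0 = wells with 2.5 mM tranylcypromine and 1 = vehicle-only wells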
CYP2C19 inh = blockers of cytochrome P450 2C19 activity – biochemical, luminescence, ADME assay, primary screen; CYP2C19 Supersomes, luciferin-H EGE luminescence, 30 min; inhibition, % at 5 µM; 21% of 96,000 active;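 active = CYP2C19 inhibition above a set limit at 5 µM in the primary screen, cut at about 50% in these data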;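 also: plate controls were negative control wells for no effect and 2.5 mM tranylcypromine positive control for full effect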
PostGolgi ctrl = growth inhibition of yeast control strain, primary screen, counter-screen for post-Golgi transport modulator project; efflux-deficient yeast background strain, growth absorbance A615, 16 h; 5% of 98,000 active; inhibition, % at 10 µM
PostGolgi yeast = phenotypic screen on post-Golgi transport, primary screen | post-Golgi transport phenotypic cell assay | inhibition, % at 10 µM | 0.9% of 98,000 active;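 also: yeast cells grown in 1536-well plates; yeast grown about 18 h at 30C before absorbance read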
CYP2C9 inh = blockers of cytochrome P450 2C9 activity – biochemical, luminescence, ADME assay, primary screen; P11712; inhibition, % at 5 µM; 20% of 96,000 active; CYP2C9 Supersomes, luciferin-H conversion;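 active = blocking of liver enzyme CYP2C9 beyond about 50% at 5 µM, limit read from the data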
Target sequence (P11712 whole entry, looked up): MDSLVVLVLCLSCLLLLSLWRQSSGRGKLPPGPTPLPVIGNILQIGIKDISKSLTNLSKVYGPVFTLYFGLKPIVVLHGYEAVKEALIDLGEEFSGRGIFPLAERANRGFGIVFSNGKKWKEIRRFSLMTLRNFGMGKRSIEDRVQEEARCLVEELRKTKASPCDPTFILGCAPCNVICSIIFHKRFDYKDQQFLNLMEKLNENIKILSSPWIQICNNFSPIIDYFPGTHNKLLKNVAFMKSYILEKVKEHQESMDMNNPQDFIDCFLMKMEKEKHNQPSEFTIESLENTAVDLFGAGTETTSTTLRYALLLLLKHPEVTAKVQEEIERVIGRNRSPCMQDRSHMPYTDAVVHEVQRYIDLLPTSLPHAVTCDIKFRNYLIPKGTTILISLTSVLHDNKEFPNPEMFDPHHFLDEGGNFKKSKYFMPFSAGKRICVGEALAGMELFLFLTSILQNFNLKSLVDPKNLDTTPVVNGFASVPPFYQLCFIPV
CYP2C9 activ = human CYP2C9 activators, primary screen, biochemical, luminescence | Cytochrome P450 2C9 (Homo sapiens), P11712 | recombinant CYP2C9, luciferin-H conversion; stronger effect = higher value; factor 1 = untreated enzyme, 0 = blocked | activation factor at 5 µM | 1.4% of 96,000 active | AID 1024, 2008;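 active = activation factor of 2 or more for CYP2C9 at a 5 µM dose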;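 also: 0 = sulfaphenazole-blocked wells and 1 = vehicle-only wells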
* = called active by the depositor. Rule as the data show it, unless noted: active = inhibition above about 30%; inactive = the rest.

Cc1cc(C)nc(SCC(=O)c2ccc(O)cc2O)n1 was read as CYP2C19 act 0.6, CYP2C19 inh 43.9, PostGolgi ctrl 4.2, PostGolgi yeast 5.5, CYP2C9 inh -33.3 and CYP2C9 activ 1.3.
Screening CC(C)(C)NS(=O)(=O)c1ccc(CCC(=O)N2CCCCC2)cc1 returned CYP2C19 act 0.4, CYP2C19 inh 60.7*, PostGolgi ctrl -1.6, PostGolgi yeast -2.3, CYP2C9 inh 39.4 and CYP2C9 activ 0.6.
Cn1c(SCc2ccc(F)cc2)nnc1-c1cccs1 was read as CYP2C19 act 0.6, CYP2C19 inh 37.9, PostGolgi ctrl 6.8, PostGolgi yeast -5.7, CYP2C9 inh 9.6 and CYP2C9 activ 0.9.
COc1cccc(-c2cc(C(=O)N3CCCc4ccccc43)no2)c1 was read as CYP2C19 act 0.5, CYP2C19 inh 46.2, PostGolgi ctrl 35.2*, PostGolgi yeast 0.9, CYP2C9 inh -83.4 and CYP2C9 activ 1.8.
O=C(COc1ccc(/C=N/NS(=O)(=O)c2ccccc2)cc1)Nc1ccccc1 was read as CYP2C19 act 0.7, CYP2C19 inh 28.9, PostGolgi ctrl -0.3, PostGolgi yeast 0.5, CYP2C9 inh 68.2* and CYP2C9 activ 0.3.
Cc1ccc(S(=O)(=O)C2(C(=O)Nc3ccc(F)cc3)CC2)cc1 was read as CYP2C19 act 0.5, CYP2C19 inh 45.6, PostGolgi ctrl -1.8, PostGolgi yeast -1.4, CYP2C9 inh 11.8 and CYP2C9 activ 0.9.
For Cc1cccc(N2C(=O)CC(N3CCOCC3)C2=O)c1 (configuration not stated) the results were CYP2C19 act 0.8, CYP2C19 inh 16.7, PostGolgi ctrl -4.6, PostGolgi yeast 7.7, CYP2C9 inh -13.4 and CYP2C9 activ 1.1.
COC(=O)c1c(NC(=O)C2(C)Cc3ccccc3C(=O)O2)sc2c1CCCC2 (configuration not stated) was read as CYP2C19 act 0.4, CYP2C19 inh 60.5*, PostGolgi ctrl 13.8, PostGolgi yeast -7.4, CYP2C9 inh 55.9* and CYP2C9 activ 0.4.
COC(=O)C(C)N(C(=O)c1cccc(Cl)c1)c1c(C)cccc1C (configuration not stated) was read as CYP2C19 act 0.3, CYP2C19 inh 71.8*, PostGolgi ctrl 6.7, PostGolgi yeast -5.2, CYP2C9 inh 61.9* and CYP2C9 activ 0.4.
`CSc1nc2cc(S(=O)(=O)N3CCOCC3)ccc2s1` gave CYP2C19 act 0, CYP2C19 inh 99.4*, PostGolgi ctrl 3.7, PostGolgi yeast -17.5, CYP2C9 inh 62.7* and CYP2C9 activ 0.4.
`COc1c(Br)cc(Br)cc1C(=O)O` gave CYP2C19 act 1.2, CYP2C19 inh -17.0, PostGolgi ctrl 10.3, PostGolgi yeast -1.7, CYP2C9 inh 5.7 and CYP2C9 activ 0.9.
CCOc1ccc(C2C(C(=O)OC)=CN(CCOC)C=C2C(=O)OC)cc1 was read as CYP2C19 act 0.6, CYP2C19 inh 43.0, PostGolgi ctrl 10.7, PostGolgi yeast 0.0, CYP2C9 inh 23.3 and CYP2C9 activ 0.8.
For O=C1OC(C(=O)Nc2nccs2)Cc2ccccc21 (configuration not stated) the results were CYP2C19 act 0.6, CYP2C19 inh 43.7, PostGolgi ctrl 0.0, PostGolgi yeast 4.2, CYP2C9 inh 40.0 and CYP2C9 activ 0.6.
CCc1ccc(NC(=O)N(C2CCC(C)CC2)C2CCN(C(C)=O)CC2)cc1 (configuration not stated) was read as CYP2C19 act 1, CYP2C19 inh -1.1, PostGolgi ctrl 3.1, PostGolgi yeast 9.6, CYP2C9 inh 7.1 and CYP2C9 activ 0.9.
For CCOc1ccc(OCC)c(NC(=O)C2CCN(S(=O)(=O)c3cccnc3)CC2)c1 the results were CYP2C19 act 0.5, CYP2C19 inh 54.6*, PostGolgi ctrl 1.4, PostGolgi yeast 9.0, CYP2C9 inh 32.3 and CYP2C9 activ 0.7.
Cc1ccccc1CNc1nc(N)n(-c2ccccc2)n1 was read as CYP2C19 act 0.9, CYP2C19 inh 9.9, PostGolgi ctrl 6.1, PostGolgi yeast -5.2, CYP2C9 inh -9.1 and CYP2C9 activ 1.1.
